Hit rate of the full screen: of about 5,500 compounds, about 2,000 (36%) were called active. Not shown: some 18% with an inconclusive outcome. Cut-off read from the data, not from the text of the source: active = normalized growth mostly below about 0.91 (no sharp cut-off); inconclusive = no clear call, values can overlap the other calls; inactive = mostly above about 0.92. This is one part of the list.
Assay: chemical genetic growth profiling, strain panel (AID 1159580);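 note: tested at 20 µM; growth read once vehicle control cultures reached saturation at 30 °C; 1 = growth at the plate median or of vehicle wells; lower values mean less growth of the strain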
Conditions: S. cerevisiae deletion strains, growth OD
[1] = locus YAR019C, strain CDC15, hits give low values
[2] = locus YBL105C, strain PKC1, hits give low values
[3] = locus YBR135W, strain CKS1, hits give low values
[4] = locus YBR136W, strain MEC1, hits give low values
[5] = locus YBR160W, strain CDC28, hits give low values
[6] = locus YDL017W, strain CDC7, hits give low values
[7] = locus YDL028C, strain MPS1, hits give low values
[8] = locus YDL101C, strain DUN1, hits give low values
[9] = locus YDL108W, strain KIN28, hits give low values
[10] = locus YDL132W, strain cdc53, hits give low values
[11] = locus YDL214C, strain PRR2, hits give low values
[12] = locus YDR052C, strain DBF4, hits give low values
[13] = locus YDR054C, strain cdc34, hits give low values
[14] = locus YDR226W, strain ADK1, hits give low values
[15] = locus YDR477W, strain SNF1, hits give low values
[16] = locus YER123W, strain YCK3, hits give low values
[17] = locus YER133W, strain GLC7, hits give low values
[18] = locus YFL009W, strain cdc4, hits give low values
[19] = locus YFL029C, strain CAK1, hits give low values
[20] = locus YFR003C, strain YPI1, hits give low values
[21] = locus YFR019W, strain FAB1, hits give low values
[22] = locus YFR028C, strain CDC14, hits give low values
[23] = locus YGR040W, strain KSS1, hits give low values
[24] = locus YGR052W, strain FMP48, hits give low values
[25] = locus YGR092W, strain DBF2, hits give low values
[26] = locus YHR030C, strain SLT2, hits give low values
[27] = locus YHR079C, strain IRE1, hits give low values
[28] = locus YHR082C, strain KSP1, hits give low values
[29] = locus YHR205W, strain SCH9, hits give low values
[30] = locus YIL147C, strain SLN1, hits give low values
[31] = locus YJL095W, strain BCK1, hits give low values
[32] = locus YJL128C, strain PBS2, hits give low values
[33] = locus YJL157C, strain FAR1, hits give low values
[34] = locus YJR016C, strain ILV3, hits give low values
[35] = locus YJR066W, strain TOR1 (second series), hits give low values
[36] = locus YJR066W, strain TOR1, hits give low values
[37] = locus YKL048C, strain ELM1, hits give low values
[38] = locus YKL067W, strain YNK1, hits give low values
[39] = locus YKL101W, strain HSL1, hits give low values
[40] = locus YKL193C, strain SDS22, hits give low values
[41] = locus YKL203C, strain TOR2, hits give low values
[42] = locus YLR113W, strain HOG1, hits give low values
[43] = locus YLR133W, strain CKI1, hits give low values
[44] = locus YLR403W, strain SFP1, hits give low values
[45] = locus YML070W, strain DAK1, hits give low values
[46] = locus YMR001C, strain CDC5, hits give low values
[47] = locus YMR205C, strain PFK2 (second series), hits give low values
[48] = locus YMR277W, strain FCP1, hits give low values
[49] = locus YNL006W, strain LST8, hits give low values
[50] = locus YNL020C, strain ARK1, hits give low values
[51] = locus YNL161W, strain CBK1, hits give low values
[52] = locus YNL183C, strain NPR1, hits give low values
[53] = locus YNL207W, strain RIO2, hits give low values
[54] = locus YNL222W, strain SSU72, hits give low values
[55] = locus YNL307C, strain MCK1 (second series), hits give low values
[56] = locus YOL078W, strain AVO1, hits give low values
[57] = locus YOL136C, strain PFK27, hits give low values
[58] = locus YOR061W, strain CKA2, hits give low values
[59] = locus YOR119C, strain RIO1, hits give low values
[60] = locus YOR231W, strain MKK1, hits give low values
[61] = locus YOR329C, strain SCD5, hits give low values
[62] = locus YPL031C, strain PHO85, hits give low values
[63] = locus YPL153C, strain RAD53, hits give low values
[64] = locus YPL204W, strain HRR25, hits give low values
[65] = locus YPL209C, strain IPL1, hits give low values
[66] = locus YPL256C, strain CLN2, hits give low values
[67] = locus YPR025C, strain CCL1, hits give low values
[68] = locus YPR106W, strain ISR1, hits give low values
[69] = locus YPR111W, strain DBF20, hits give low values
[70] = strain NNK1, hits give low values
[71] = strain TSCII, hits give low values

Measured: normalized growth

CCCCNC(=S)N/N=C\c1cc(Cl)cc(Cl)c1O
active: [11] 0.65 | [15] 0.513 | [16] 0.519 | [17] 0.601 | [23] 0.531 | [24] 0.195 | [25] 0.35 | [26] 0.275 | [28] 0.242 | [29] 0.236 | [31] 0.352 | [33] 0.63 | [35] 0.58 | [36] 0.289 | [37] 0.637 | [38] 0.676 | [39] 0.385 | [41] 0.249 | [42] 0.444 | [43] 0.49 | [44] 0.302 | [45] 0.603 | [47] 0.603 | [50] 0.44 | [52] 0.318 | [55] 0.362 | [58] 0.538 | [59] 0.343 | [62] 0.477 | [63] 0.495 | [64] 0.488 | [66] 0.457 | [70] 0.787
inactive: [1] 0.929 | [2] 0.928 | [3] 0.922 | [4] 0.924 | [5] 0.941 | [6] 0.926 | [7] 0.926 | [8] 0.97 | [9] 0.922 | [10] 0.917 | [12] 0.941 | [13] 0.914 | [14] 0.924 | [18] 0.913 | [19] 0.936 | [20] 0.918 | [21] 0.785 | [22] 0.924 | [27] 0.601 | [30] 0.923 | [32] 0.897 | [34] 0.922 | [40] 0.916 | [46] 0.913 | [48] 0.905 | [49] 0.934 | [51] 0.932 | [53] 0.922 | [54] 0.933 | [56] 0.912 | [57] 0.713 | [60] 0.591 | [61] 0.924 | [65] 0.928 | [67] 0.931 | [68] 0.908 | [69] 0.933 | [71] 0.918

COCCCNC(=S)N/N=C\c1cc(Cl)cc(Cl)c1O
active: [26] 0.797 | [66] 0.859
inactive: [1] 0.958 | [2] 0.946 | [3] 0.957 | [4] 0.956 | [5] 0.965 | [6] 0.951 | [7] 0.951 | [8] 0.959 | [9] 0.961 | [10] 0.958 | [11] 0.942 | [12] 0.956 | [13] 0.947 | [14] 0.951 | [15] 0.914 | [16] 0.944 | [17] 0.924 | [18] 0.952 | [19] 0.958 | [20] 0.954 | [21] 0.962 | [22] 0.968 | [23] 0.927 | [24] 0.942 | [25] 0.783 | [27] 0.903 | [28] 0.983 | [29] 0.853 | [30] 0.957 | [31] 0.904 | [32] 0.924 | [33] 0.918 | [34] 0.957 | [35] 0.887 | [36] 0.957 | [37] 0.936 | [38] 0.953 | [39] 0.946 | [40] 0.953 | [41] 0.953 | [42] 0.904 | [43] 0.924 | [44] 0.889 | [45] 0.95 | [46] 0.956 | [47] 0.943 | [48] 0.962 | [49] 0.963 | [50] 0.903 | [51] 0.959 | [52] 0.988 | [53] 0.957 | [54] 0.962 | [55] 0.909 | [56] 0.962 | [57] 0.953 | [58] 0.951 | [59] 0.989 | [60] 0.943 | [61] 0.96 | [62] 0.904 | [63] 0.903 | [64] 0.882 | [65] 0.962 | [67] 0.961 | [68] 0.955 | [69] 0.96 | [70] 0.955 | [71] 0.956

Source: PubChem BioAssay AID1159580 (chemical genetic matrix, 2015)
